According to ChEMBL document CHEMBL3988442, “University of Dundee, Small-Polar-MMV Screening Library” (2021):
Screen size: about 48,000 compounds; about 13,000 (27%) showed an effect of 50% or more. This is one part of the list.

These molecules were tested on Wolbachia pipientis (assay: Anti-Wolbachia Cell-Based Screen). Settings: 5 µM.
Format: functional
Parameters: scale not given: in the data most compounds retested in dose-response had high values
With `O=C(CCNc1ncc2c(n1)CCN2c1ccccc1)N1CCCC1` the “Percent Effect” value was 15.12%. In the case of `CCOc1ccc2nc(NC(=O)c3c(C(=O)O)cnn3C)sc2c1`, the “Percent Effect” value is reported as -2.899%. With `Cc1cccc(-n2cc(C(=O)N3CCCC(n4ccnc4)C3)nn2)c1` (stereo not drawn) the “Percent Effect” value was 7.382%. With `COCCCN(Cc1ccncc1)C(=O)C1COc2ccccc2C1` (stereo not drawn) the “Percent Effect” value was -18.33%. `CCOCc1nc(-c2ccc(F)cc2Cl)n(C2CCN(C)CC2)n1` was tested, and the “Percent Effect” value was 110.7%. `Cc1nnc2n1CCN(C(=O)c1cc(C)n(-c3ccccn3)c1C)C2` was tested, and the “Percent Effect” value was -6.785%. With `CNC(=O)c1cccc(CNC(C)c2ccc(F)cc2N(C)C)c1` (stereo not drawn) the “Percent Effect” value was 2.761%. With `Cc1ccc(OC2CCN(CCn3cncn3)CC2)cc1` the “Percent Effect” value was -5.94%. With `O=c1[nH]nc2nc(N3CCCC3)ccn12` the “Percent Effect” value was -11.65%. `COc1c(C)cnc(CN2CCC(C(=O)N(C)C)CC2)c1C` was tested, and the “Percent Effect” value was 2.904%. With `O=C(NC1CCS(=O)(=O)C1)c1ccc(SCc2cscn2)cc1` (stereo not drawn) the “Percent Effect” value was -5.861%. In the case of `CN(Cc1ccon1)C(=O)C1CC(=O)N(Cc2cccnc2)C1` (stereo not drawn), the “Percent Effect” value is reported as 3.448%. `CCn1cnc2c(c(Br)nn2C)c1=O` was tested, and the “Percent Effect” value was -4.609%. For `Nc1nc2c(c(NC(=O)Nc3ccccc3)n1)CCCC2`, the “Percent Effect” value was -9.493%. `COc1ccccc1OCCNC(=O)NCC(C)C` was tested, and the “Percent Effect” value was -1.191%. With `COc1ccc(OC)c(Sc2ncccc2C(=O)NCC2CC2)c1` the “Percent Effect” value was 167.1%. In the case of `CN(Cc1cccnc1)Cc1cn2c(n1)CN(C1CCOCC1)CC2`, the “Percent Effect” value is reported as 108.1%. `CC(=O)NCCCNCc1cc(F)ccc1Br` was tested, and the “Percent Effect” value was 10.59%. With `CC(C)(C)NC(=O)N1CCC(Oc2ccc(C(F)(F)F)cn2)CC1` the “Percent Effect” value was 116.4%. For `Cc1nn(C)c(N(C)C)c1CNCCNS(C)(=O)=O`, the “Percent Effect” value was -8.307%. For `O=C(CN1CCCCC1Cn1cccn1)NC1CCOCC1` (stereo not drawn), the “Percent Effect” value was -17.79%. For `CC(C)c1ncc(S(C)(=O)=O)c(C2CCCNC2)n1` (stereo not drawn), the “Percent Effect” value was 16.25%. `O=C(c1cnc(-c2ncccn2)s1)N1CCCC(n2cccn2)C1` (stereo not drawn) was tested, and the “Percent Effect” value was 84.63%. For `c1nc(N2CCN(Cc3nnnn3C3CC3)CC2)c2sccc2n1`, the “Percent Effect” value was -5.403%. `CCOC(=O)N1CCN(c2nc(CCN)nc3sc(C)c(C)c23)CC1` was tested, and the “Percent Effect” value was -2.539%. With `CC(CNC(=O)N1CCN(CC(F)F)CC1)Cc1cccs1` (stereo not drawn) the “Percent Effect” value was 5.816%. `CC(C)(C)c1nnc(CSc2ccccn2)o1` was tested, and the “Percent Effect” value was 4.822%. For `CC(C)N1CCOC[C@H]1c1nc(-c2ccncc2)c[nH]1`, the “Percent Effect” value was 8.176%. With `Cc1ccccc1-n1ncc(C(=O)N2CCCC2c2cnn(C)c2)c1C` (stereo not drawn) the “Percent Effect” value was -2.042%. `CCOCC1CN(c2ncc(F)cn2)Cc2cn(CC)nc21` (stereo not drawn) was tested, and the “Percent Effect” value was -1.494%. In the case of `COc1ccc(Cl)cc1CS(=O)(=O)Cc1noc(C)n1`, the “Percent Effect” value is reported as 18.18%. With `CC(C)Cc1cc(C(=O)NC(C)(C)c2nnc(N)s2)n(C)n1` the “Percent Effect” value was -11.71%. For `Cn1cc(C2CCCN2c2ncnc3[nH]ccc23)cn1` (stereo not drawn), the “Percent Effect” value was -13.62%. `CCCS(=O)(=O)NCC1CCOc2ccccc2C1` (stereo not drawn) was tested, and the “Percent Effect” value was -3.198%. In the case of `Cc1nc(COc2ccc(OC(C)C(N)=O)cc2)oc1C` (stereo not drawn), the “Percent Effect” value is reported as 1.86%. In the case of `CCc1nc(C(=O)N2CCOCC2CC(=O)c2ccccc2)c[nH]1` (stereo not drawn), the “Percent Effect” value is reported as -17.76%. In the case of `CCc1oc(C(=O)NCCc2cc(O)nc(C)n2)cc1CN1CCCC1`, the “Percent Effect” value is reported as -0.3531%. For `CCOCC(=O)N1Cc2nccn2CC(CN2CCCC2)C1.O=C(O)C(F)(F)F` (stereo not drawn), the “Percent Effect” value was -4.064%. For `CCC(=O)N1CCC2(CC1)CN(CCO)Cc1ccccc12.O=C(O)C(F)(F)F`, the “Percent Effect” value was 102.3%. `CCS(=O)(=O)N1CCC(c2nn(CCN(C)C)c3ncccc23)C1` (stereo not drawn) was tested, and the “Percent Effect” value was 95.82%. For `CC(=O)N1CC2(CCN(C(=O)c3ccc4c(c3)OCCO4)CC2)C1`, the “Percent Effect” value was -3.523%. In the case of `CC(C)CNC(=O)C[S+]([O-])Cc1csc(C2CCCCC2)n1` (stereo not drawn), the “Percent Effect” value is reported as -4.765%. With `Cn1cnc(S(=O)(=O)N2CC3(CCN(CC4CC4)C3)C2)c1.O=C(O)C(F)(F)F.O=C(O)C(F)(F)F` the “Percent Effect” value was 100.1%. With `CN(C)c1cc(C(=O)N2CCCCC2CNS(C)(=O)=O)ccn1` (stereo not drawn) the “Percent Effect” value was 130%. In the case of `CCN(c1ccc(C(=O)N2CCCCCC2)cc1)S(=O)(=O)CC`, the “Percent Effect” value is reported as 148.2%. With `c1cc(CCN2CCCC2CN2CCCC2)ccn1` (stereo not drawn) the “Percent Effect” value was 17.12%. For `Cc1noc(C)c1CN1CC2(CCN(C(=O)c3ccoc3C)C2)CC1=O` (stereo not drawn), the “Percent Effect” value was -6.391%. With `Cc1cnn(CC2CN(CC(=O)NCCc3cccs3)CCO2)c1` (stereo not drawn) the “Percent Effect” value was -8.737%. For `CCN1CCCC1CNCc1cc2cc(OC)c(OC)cc2[nH]c1=O` (stereo not drawn), the “Percent Effect” value was 127.9%. With `CN(C)C(=O)N1C[C@@H]2CCCO[C@@H]2[C@H](N(C)Cc2ccco2)C1.O=C(O)C(F)(F)F` the “Percent Effect” value was -2.152%. For `CNC(=O)C1(c2cnccn2)CCCN1C(=O)c1cccc(C)n1` (stereo not drawn), the “Percent Effect” value was 90.25%. In the case of `O=C1c2ncccc2C(CCO)N1Cc1ccccc1` (stereo not drawn), the “Percent Effect” value is reported as 101.3%. `CC(C)CN(Cc1ccc(-n2cncn2)cc1)Cc1ccccn1` was tested, and the “Percent Effect” value was 111.5%. With `CCCC(C)Sc1nnnn1C1CCOCC1` (stereo not drawn) the “Percent Effect” value was -26.91%. For `O=C(Cn1cc(Cl)cn1)Nc1ccc2c(c1)OCO2`, the “Percent Effect” value was 1.967%. With `COc1cccc(C(=O)NCCCN2CCc3ccccc3C2)c1OC` the “Percent Effect” value was -7.552%. For `O=S(=O)(c1ccc2c(c1)OCCO2)N1CCc2ccccc2C1`, the “Percent Effect” value was 119.9%. In the case of `CCOCCS(=O)(=O)Cc1ccn(-c2cccc(F)c2)n1`, the “Percent Effect” value is reported as -15%. In the case of `Cc1occc1C(=O)N1CCC2(CCCN(Cc3nccs3)C2)C1.O=C(O)C(F)(F)F` (stereo not drawn), the “Percent Effect” value is reported as 1.287%. For `O=C1NCCN(C(=O)c2cn3ccsc3n2)C1Cc1ccccc1` (stereo not drawn), the “Percent Effect” value was -8.073%. In the case of `c1ccc(Cc2noc(-c3ccc(NCC4COCCO4)nc3)n2)cc1` (stereo not drawn), the “Percent Effect” value is reported as 114.1%. With `COC(=O)[C@H]1CN(C(=O)NC(C)C)CCN1C(=O)c1cccs1` the “Percent Effect” value was 13.93%. In the case of `CNS(=O)(=O)c1ccc(CNC(=O)NCC2CCC2)cc1`, the “Percent Effect” value is reported as -8.591%. For `Cc1ccc(N2CC3(COCCN(Cc4cccnc4)C3)OCC2=O)s1.O=C(O)C(F)(F)F.O=C(O)C(F)(F)F` (stereo not drawn), the “Percent Effect” value was 6.598%. For `COc1ccc(OC)c(C(O)CNC(=O)Nc2ccc(F)cc2F)c1` (stereo not drawn), the “Percent Effect” value was 81.01%. With `COCCOc1ccccc1CNCC1COC2(CCCC2)O1` (stereo not drawn) the “Percent Effect” value was 0.05602%. With `O=C(NCc1ccccn1)NCc1ccc(Cl)s1` the “Percent Effect” value was 100.6%. In the case of `COCC(=O)NCC[C@H]1CC(C)(C)Oc2ccccc21`, the “Percent Effect” value is reported as 119%. `Cc1cccc(C(=O)N2CC(C(=O)NCC3CC3)C3(CCOCC3)C2)n1.O=C(O)C(F)(F)F` (stereo not drawn) was tested, and the “Percent Effect” value was -7.832%. In the case of `CCNC(=O)COc1cc(CC)c2c(C)nn(-c3ccc(C)cc3)c2n1`, the “Percent Effect” value is reported as 126.5%. `Cc1nnc(NC(=O)CN2CCCC(Cn3cncn3)C2)s1` (stereo not drawn) was tested, and the “Percent Effect” value was -2.603%. With `Cc1cc(C(=O)NCc2ccnc(N(C)C)c2)c(C)o1` the “Percent Effect” value was 4.439%. In the case of `CC(C)N1CCC(Cc2cc(-c3ccccc3C(=O)O)ncn2)CC1`, the “Percent Effect” value is reported as -18.63%. With `CN(C)c1ccc(NC(=O)NCc2ccc(Cl)s2)cn1` the “Percent Effect” value was 9.088%. For `Cc1ncsc1CN1CC[C@H]2OCC[C@@]2(C(=O)N2CCOCC2)C1.O=C(O)C(F)(F)F`, the “Percent Effect” value was 1.512%. With `CN1CCN(C(=O)c2ccc(=O)n(C)c2)c2ccccc21` the “Percent Effect” value was 6.731%. `CN(Cc1ccc(Cl)s1)C(=O)NCc1nnc2n1CCC2` was tested, and the “Percent Effect” value was 3.09%. With `COCCC(=O)N1CCC2(CC1)CC(c1ccccc1)CN(C)C2` (stereo not drawn) the “Percent Effect” value was 9.484%. For `CN1CCN(Cc2ccccc2Oc2cncc(C(N)=O)n2)CC1`, the “Percent Effect” value was 7.262%. For `Cc1nnsc1CNC(=O)Nc1cccc(N2CCN(C)C2=O)c1`, the “Percent Effect” value was -31.37%. In the case of `CC(NC(=O)Cn1ccnc1)c1ccc(OCC2CC2)c(F)c1` (stereo not drawn), the “Percent Effect” value is reported as 47.59%. `CN1C[C@H](O)[C@]2(CCN(Cc3ccc(F)c(F)c3)C2)S1(=O)=O` was tested, and the “Percent Effect” value was 108.2%. In the case of `Cn1c(Cn2ccnc2)nnc1C1CCN(C(=O)c2ccoc2)CC1`, the “Percent Effect” value is reported as 96.26%. `CC1c2ncc(Cn3cncn3)n2CCN1C(=O)C1CCOCC1` (stereo not drawn) was tested, and the “Percent Effect” value was -2.006%. `CC(C)C(=O)N1CCCN(C(=O)NC2CCc3ccccc3C2)CC1` (stereo not drawn) was tested, and the “Percent Effect” value was 16.47%. With `OCCC1CN(C2CCC2)CCN1C1CCCC1` (stereo not drawn) the “Percent Effect” value was 7.142%. In the case of `Cc1nc(CN2CCn3cc(CNC(=O)C4CCC4)nc3C2)cs1.O=C(O)C(F)(F)F`, the “Percent Effect” value is reported as -18.19%. In the case of `CCC(=O)NC1CCCN(C(=O)Nc2cccc(COC(C)C)c2)C1` (stereo not drawn), the “Percent Effect” value is reported as -15.38%. `Cc1nn2cc(CCNC(=O)c3cc(C(C)C)nn3C)nc2s1` was tested, and the “Percent Effect” value was -16.47%. `NC(=O)NC(CC(=O)NCCc1cccc(F)c1)c1ccccc1` (stereo not drawn) was tested, and the “Percent Effect” value was -0.165%. For `CC(C)(C)C(=O)N1CCC(c2nc(O)cc(-c3ccccn3)n2)CC1`, the “Percent Effect” value was -20.96%. With `CS(=O)(=O)N1CCC2(CC1)CN(CCn1cccn1)C(=O)CO2` the “Percent Effect” value was -11.65%. With `Nc1nccc(-c2c[nH]nc2C2CCCCC2)n1` the “Percent Effect” value was -15.86%. In the case of `CCC1=NN2C(=N)/C(=C\c3cccn3-c3ccc(Br)cc3)C(=O)N=C2S1`, the “Percent Effect” value is reported as 83.94%. With `Cc1cccc(C(=O)N2CCO[C@H]3[C@H](OCCN(C)C)CC[C@@H]32)n1` the “Percent Effect” value was 97.76%. In the case of `CC(C)CNC(=O)c1ccc(NC(=O)NC(C)(C)CO)cc1Cl`, the “Percent Effect” value is reported as -9.16%. For `Cn1cccc1CN1CCC2(CC1)CN(c1ncccn1)CCO2.O=C(O)C(F)(F)F`, the “Percent Effect” value was 0.2482%. `CC(C)C(C(=O)NCc1ccccc1-n1cccn1)N(C)C` (stereo not drawn) was tested, and the “Percent Effect” value was -20.85%.
